# According to the supplement of paper PMC10646978:
# ± gives the standard deviation.
# What was measured:
# Details in all cases: modulator concentration 10 µM
# [1] = system: RAW-Dual (murine macrophage reporter line); assay: NF-kB reporter (SEAP) activity fold change vs agonist alone; higher = enhanced NF-kB activity
# Method in brief: (§1)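 RAW-Dual murine macrophage reporter cells were plated at 50 000 per well in 384-well plates, pin-transferred compound to 10 μM final, and pre-incubated for 1 hour at 37 °C before a PRR agonist was added and the cells incubated overnight. NF-κB activity was read from supernatant SEAP with QUANTI-Blue at 620 nm absorbance, and IRF activity from Lucia luciferase with QUANTI-Luc by luminescence. Each signal was expressed as fold change by dividing by the mean agonist-only control on the same plate. Two replicate plates were averaged, with errors obtained by propagation.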
# [2] = system: RAW-Dual (murine macrophage reporter line); assay: IRF reporter (Lucia luciferase) activity fold change vs agonist alone; higher = enhanced IRF activity
# Method in brief: as §1
# [3] = system: RAW-Dual (murine macrophage reporter line); assay: viability score (confluency relative to resting cells, overnight) (fraction); higher = more viable, active = viable (0.7 or more)
# Method in brief: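 Confluency was the readout: RAW-Dual macrophages were imaged with IncuCyte after an overnight exposure to compound at 10 μM final. IncuCyte software produced two masks over all imaged wells. The viability score expresses confluency against resting cells, and both masks had to exceed 70% of resting cells for a compound to meet the cutoff.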
# [4] = agonist: CpG ODN 1826 0.5 ug/mL
Structure (SMILES),"NF-kB reporter [1, 4]",NF-kB reporter ([1]; agonist: LPS 0.1 ug/mL),NF-kB reporter ([1]; agonist: MPLA […]),IRF reporter ([2]; agonist: 3'3'-cGAMP 10 ug/mL),IRF reporter ([2]; agonist: LPS 0.1 ug/mL),IRF reporter ([2]; agonist: MPLA […]),viability score [3]
CCN(CC)c1ccc(C=NN2C(=O)c3ccccc3C2=O)cc1,1.05 ± 0.088,1.08 ± 0.07,1.01 ± 0.061,0.827 ± 0.04,1.05 ± 0.1,1.11 ± 0.15,0.994 (active)
O=C(COc1ccc2ccccc2c1)NCC#CCN1CCCCC1,0.854 ± 0.036,0.981 ± 0.078,1.07 ± 0.064,1 ± 0.048,1.27 ± 0.29,1.48 ± 0.49,0.956 (active)
COc1ccc(N(CC(=O)NCCc2ccc(OC)c(OC)c2)S(=O)(=O)c2ccc(OC)c(OC)c2)cc1,0.951 ± 0.083,0.994 ± 0.062,0.934 ± 0.12,1.01 ± 0.041,1.44 ± 0.18,1.2 ± 0.11,1.01 (active)
O=C(Oc1ccc(O)c(CO)c1)c1ccccc1,1.15 ± 0.12,1.08 ± 0.071,1.06 ± 0.086,0.637 ± 0.1,0.888 ± 0.098,0.769 ± 0.16,1 (active)
COc1cc(C=C2SC(=S)NC2=O)ccc1OCCC(C)C,0.847 ± 0.074,0.969 ± 0.049,1.09 ± 0.11,1.03 ± 0.047,1.43 ± 0.12,1.61 ± 0.2,1 (active)
COC(CNC(=O)c1cccc(Br)c1)c1ccccc1C (stereo not drawn),0.649 ± 0.056,0.999 ± 0.097,0.873 ± 0.04,0.832 ± 0.032,0.96 ± 0.1,0.901 ± 0.21,1 (active)
NC[C@H]1CC[C@H](C(=O)O)CC1,0.939 ± 0.1,1.06 ± 0.073,0.958 ± 0.021,0.993 ± 0.14,1.01 ± 0.061,1.13 ± 0.11,0.999 (active)
O=C(NCCCOc1cccc2cccnc12)c1cccnc1,0.892 ± 0.081,0.909 ± 0.077,1.11 ± 0.13,1 ± 0.049,1.17 ± 0.2,1.25 ± 0.39,0.989 (active)
COc1cc(CNCc2ccc3ccccc3c2)cc(OC)c1,1.26 ± 0.12,0.986 ± 0.1,1.24 ± 0.1,1.19 ± 0.35,0.906 ± 0.043,2.05 ± 0.17,0.589 (inactive)
N[C@H](Cc1ccccc1)C(=O)O,0.958 ± 0.074,1.05 ± 0.052,0.958 ± 0.025,0.895 ± 0.076,0.988 ± 0.049,1.11 ± 0.14,1 (active)
COc1ccc(NC(=O)c2ccc(C(=N)N(C)C)cc2)c(C(=O)Nc2ccc(Cl)cn2)c1,0.892 ± 0.33,1.18 ± 0.061,1.1 ± 0.11,0.837 ± 0.043,1.05 ± 0.13,1.22 ± 0.26,0.994 (active)
S=C(NC12CC3CC(CC(C3)C1)C2)N1CCOCC1,1.14 ± 0.11,1.06 ± 0.074,1.07 ± 0.039,1.01 ± 0.13,1.07 ± 0.1,1.15 ± 0.12,1 (active)
Clc1cnc(NC2CCN(c3ncnc4c3CCCC4)CC2)nc1,0.969 ± 0.043,1.08 ± 0.089,1.55 ± 0.24,0.698 ± 0.032,1.16 ± 0.21,1.29 ± 0.47,0.954 (active)
Nc1ccccc1NC(=O)c1ccc(CNC(=O)OCc2cccnc2)cc1,2.23 ± 0.17,1.53 ± 0.14,1.96 ± 0.052,0.17 ± 0.033,0.252 ± 0.025,0.298 ± 0.029,0.913 (active)
